Drawing on PubChem BioAssay (NCI), this text covers growth for eight compounds.

Compounds without any hit were thinned out: in the full panel of roughly 83,000, 20% have a hit.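 Treatment: one concentration, 48 hours, 96-well format. Scoring: percent growth, with anything below 10 considered active.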 Unmarked numbers belong to inactive results. The source made the active and inactive calls.

Experiment in all cases: NCI-60 one-dose screen, 48 h (100 = growth as untreated, 0 = no growth, -100 = all killed)
One assay deals with HCT-15 colon. To be noted: 10 µM unless noted.
Another assay relates to HT29 colon. The settings on record: 10 µM unless noted.
The subject of the next assay is SNB-75 CNS. To be noted: 10 µM unless noted.
For a further assay, the system named is SNB-19 CNS. The settings on record: 10 µM unless noted.
For a further assay, the system named is U251 CNS. The settings on record: 10 µM unless noted.
In a further assay the test system is PC-3 prostate. To be noted: 10 µM unless noted.
The subject of a further assay is SK-MEL-5 melanoma. To be noted: 10 µM unless noted.
The next assay relates to UACC-62 melanoma. To be noted: 10 µM unless noted.
The next assay deals with LOX IMVI melanoma. To be noted: 10 µM unless noted.
For a further assay, the system named is SK-MEL-28 melanoma. To be noted: 10 µM unless noted.
In a further assay the test system is SK-MEL-2 melanoma. The settings on record: 10 µM unless noted.
The subject of the next assay is SN12C renal. The settings on record: 10 µM unless noted.
The next assay concerns UO-31 renal. To be noted: 10 µM unless noted.
The subject of a further assay is TK-10 renal. The settings on record: 10 µM unless noted.
The next assay deals with ACHN renal. To be noted: 10 µM unless noted.
Another assay relates to A498 renal. The settings on record: 10 µM unless noted.
The next assay relates to CCRF-CEM leukemia. To be noted: 10 µM.
The subject of another assay is MOLT-4 leukemia. To be noted: 10 µM unless noted.
The subject of a further assay is CAKI-1 renal. The settings on record: 10 µM unless noted.

Turning to `NC(CSC(c1ccccc1)(c1ccccc1)c1ccccc1)C(=O)NCC(=O)O` (stereo not drawn), the growth in the assay on HCT-15 colon is 73.2%; in the assay on HT29 colon, 101%; with SNB-75 CNS, 76.1%; in the assay with SNB-19 CNS, 85.7%; with U251 CNS, 38.3%; in the assay on PC-3 prostate, 81.9%. Further, the growth with SK-MEL-5 melanoma was 44.3%; with UACC-62 melanoma, 62.5%; in the assay on LOX IMVI melanoma it was 81.4%; in the assay on SK-MEL-28 melanoma it was 63.3%; in the assay with SK-MEL-2 melanoma, 38.3%; in the assay on SN12C renal it was 70.7%. For the same compound, the growth in the assay on UO-31 renal was 84.4%; in the assay on TK-10 renal it was 98.8%; in the assay on ACHN renal it was 88.4%; with A498 renal it was 65%; with CCRF-CEM leukemia, 53.5%; in the assay on MOLT-4 leukemia, 83.7%.

Turning to `CCOC(=O)/C(C#N)=C(/CC)OCC`, the growth is 109% with HCT-15 colon; 103% in the assay with HT29 colon; 90.8% in the assay on SNB-75 CNS; 106% in the assay with SNB-19 CNS; 103% in the assay on U251 CNS; 93.6% in the assay with PC-3 prostate. The growth in the assay with SK-MEL-5 melanoma was 110%; in the assay on UACC-62 melanoma it was 110%; with LOX IMVI melanoma it was 91.4%; in the assay on SK-MEL-28 melanoma, 106%; in the assay with SK-MEL-2 melanoma, 91.7%; with SN12C renal, 109%. Further, the growth in the assay with UO-31 renal was 84.1%; with TK-10 renal it was 91.9%; in the assay with ACHN renal it was 94.6%; with CAKI-1 renal, 95.4%; in the assay on A498 renal, 122%; in the assay on MOLT-4 leukemia, 85%.

On to `O=C(CCC(=O)N(CCO)CCO)N(CCO)CCO`, for which the growth was 94.9% in the assay on HCT-15 colon; 98.6% in the assay on HT29 colon; 94% in the assay with SNB-75 CNS; 108% in the assay on SNB-19 CNS; 105% in the assay with U251 CNS; 100% in the assay on PC-3 prostate. The growth is 114% in the assay with SK-MEL-5 melanoma; 109% in the assay with UACC-62 melanoma; 101% with LOX IMVI melanoma; 106% with SK-MEL-28 melanoma; 102% with SK-MEL-2 melanoma; 106% in the assay with SN12C renal. Besides, the growth is 86% with UO-31 renal; 99.5% in the assay with TK-10 renal; 107% in the assay with ACHN renal; 93.3% in the assay on CAKI-1 renal; 120% in the assay on A498 renal; 90.8% in the assay on MOLT-4 leukemia.

On to `CCCCCCCCCCCCCCCCCCOP(=O)(O)O`, for which the growth in the assay on HCT-15 colon was 107%; with HT29 colon, 106%; in the assay with SNB-75 CNS it was 97%; with SNB-19 CNS, 101%; with U251 CNS it was 101%; in the assay with PC-3 prostate, 92.5%. The growth with SK-MEL-5 melanoma was 99.2%; in the assay with UACC-62 melanoma, 91.5%; in the assay with LOX IMVI melanoma, 99.3%; in the assay on SK-MEL-28 melanoma, 111%; in the assay on SK-MEL-2 melanoma, 124%; in the assay on SN12C renal it was 94.1%. For the same compound, the growth is 86.8% with UO-31 renal; 107% with TK-10 renal; 100% in the assay with ACHN renal; 110% in the assay with A498 renal; 111% in the assay with MOLT-4 leukemia.

`CC(=O)N(N=O)c1ccc([N+](=O)[O-])cc1Cl`: the growth in the assay with HCT-15 colon was 54.6%; with HT29 colon, 89.7%; with SNB-75 CNS it was 81.2%; in the assay on SNB-19 CNS, 58.6%; in the assay on U251 CNS, 57.8%; in the assay with PC-3 prostate, 47.4%. Moreover, the growth in the assay on SK-MEL-5 melanoma was 18.6%; in the assay on UACC-62 melanoma, 27.9%; with LOX IMVI melanoma, 72.7%; in the assay on SK-MEL-28 melanoma, 68.5%; in the assay on SK-MEL-2 melanoma, 73.1%; with SN12C renal it was 47.4%. Further, the growth in the assay with UO-31 renal was 57.3%; in the assay with TK-10 renal it was 130%; in the assay with ACHN renal it was 58.9%; in the assay with CAKI-1 renal it was 100%; with CCRF-CEM leukemia it was 46.8%; in the assay on MOLT-4 leukemia it was 58.4%.

`BrCCCOc1ccc(Oc2ccc(OCCCBr)cc2)cc1`: the growth in the assay on HCT-15 colon is 93.3%; with HT29 colon it was 107%; with SNB-75 CNS it was 86.6%; with SNB-19 CNS, 92.5%; with U251 CNS, 88.1%; in the assay with PC-3 prostate, 101%. Also, the growth with SK-MEL-5 melanoma was 97%; in the assay on UACC-62 melanoma, 94.5%; in the assay with LOX IMVI melanoma it was 50.5%; with SK-MEL-28 melanoma it was 99%; in the assay with SK-MEL-2 melanoma, 97.4%; in the assay with SN12C renal, 95.3%. The growth with UO-31 renal was 105%; in the assay with TK-10 renal, 108%; in the assay with ACHN renal, 120%; in the assay with CAKI-1 renal, 112%; in the assay on A498 renal, 99.4%; in the assay on MOLT-4 leukemia, 96.4%.

For `CC1CCCCC[N+]12CCCC2` (stereo not drawn), the growth with HCT-15 colon was 95.6%; in the assay with HT29 colon, 107%; in the assay with SNB-75 CNS, 95%; in the assay with SNB-19 CNS it was 106%; in the assay on U251 CNS it was 85.3%; with PC-3 prostate, 93.4%. Besides, the growth with SK-MEL-5 melanoma was 99.5%; in the assay on UACC-62 melanoma it was 103%; with LOX IMVI melanoma it was 95.8%; with SK-MEL-28 melanoma, 109%; with SK-MEL-2 melanoma it was 101%; with SN12C renal, 101%. The growth in the assay with UO-31 renal is 88.8%; in the assay on TK-10 renal it was 100%; in the assay on ACHN renal it was 101%; with CAKI-1 renal, 98.7%; with A498 renal, 109%; in the assay with MOLT-4 leukemia it was 99.2%.

In the case of `CCOC1=C(Cl)C(=O)C(OCC)=C(Cl)C1=O`, the growth in the assay with HCT-15 colon is 107%; with HT29 colon, 101%; in the assay with SNB-75 CNS, 93.3%; in the assay with SNB-19 CNS, 96.3%; with U251 CNS it was 104%; in the assay on PC-3 prostate, 104%. Also, the growth in the assay on SK-MEL-5 melanoma was 105%; with UACC-62 melanoma, 98.1%; in the assay with LOX IMVI melanoma, 104%; in the assay on SK-MEL-28 melanoma, 109%; with SK-MEL-2 melanoma, 100%; in the assay with SN12C renal, 98.8%. Besides, the growth was 83.8% in the assay on UO-31 renal; 104% in the assay on TK-10 renal; 109% in the assay with CAKI-1 renal; 128% in the assay on A498 renal; 9.18% (active) in the assay with CCRF-CEM leukemia; 88.1% in the assay on MOLT-4 leukemia.
